# About 1,700 (0.52%) of roughly 330,000 compounds were called active. Many of the other results were omitted from the sample, so actives are more common in it than they were. Unmarked numbers belong to inactive results. The call rests on the fitted dose curve; in most records, active means well fitted inhibition curve with a large enough effect; inconclusive means small, poorly fitted or top-dose-only effect; inactive means no such curve, though single readings can be large or run the other way.
# Biological target: Beta-lactamase (Escherichia coli (strain K12)) (UniProt P00811)
# Sequence (P00811 whole entry, looked up): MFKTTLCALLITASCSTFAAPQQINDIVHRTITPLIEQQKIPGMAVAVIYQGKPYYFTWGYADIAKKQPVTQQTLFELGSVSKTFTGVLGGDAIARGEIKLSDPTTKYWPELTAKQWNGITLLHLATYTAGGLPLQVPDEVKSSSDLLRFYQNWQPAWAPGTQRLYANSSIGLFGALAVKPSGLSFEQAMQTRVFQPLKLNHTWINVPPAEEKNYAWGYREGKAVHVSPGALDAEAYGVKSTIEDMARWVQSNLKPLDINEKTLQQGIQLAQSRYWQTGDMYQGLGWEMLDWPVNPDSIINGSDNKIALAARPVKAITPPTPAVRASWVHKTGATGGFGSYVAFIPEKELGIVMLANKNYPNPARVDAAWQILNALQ
# Experiment: qHTS Inhibitors of AmpC Beta-Lactamase (assay without detergent); further: nearly all actives have a fitted effect of over 20% in size;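 on activity change, negative = inhibition: plate controls were no compound for no effect and no enzyme for full effect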
# Details: AmpC nitrocefin hydrolysis, absorbance 480 nm, 0.0001% Triton; series mostly up to 57.1 µM; activity change, negative = inhibition: at the top concentration
# Summary of the method: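 20 mM phosphate pH 7.0 + 0.01% (detergent screen) or 0.0001% Triton X-100; 5.3 nM AmpC reagent; cpd preinc 15 min RT; nitrocefin (800 uM stock) to start; A480 q20 s × 4 min; Activity was normalised to no-enzyme and no-compound control wells.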
# Potency means the concentration at half of the fitted maximal effect.
SMILES,"activity change, negative = inhibition",Potency
COc1ccc(NS(=O)(=O)c2cc(NC(=O)CC(=O)c3ccc([N+](=O)[O-])cc3)ccc2C)cc1,,15.8 µM (active)
COc1ccccc1C(CNC(=O)c1cccc(S(=O)(=O)Nc2ccc(F)cc2)c1)N(C)C (stereo unspecified),-2.62%,
COc1ccc(C(CC(=O)c2ccccc2)S(=O)(=O)c2ccccc2)cc1 (stereo unspecified),-1.57%,
O=C1CCN(Cc2ccc([N+](=O)[O-])cc2)CCN1[C@H](CO)Cc1ccccc1,87.8%,
CN(C)/C=N/c1cc(=O)n(C)c(=O)n1CC1CC1,-10%,
COC(=O)[C@]1(Cc2ccccc2)N[C@H](CN(C)S(=O)(=O)c2ccc(OC(F)(F)F)cc2)[C@@H]2C(=O)N(Cc3ccccc3)C(=O)[C@@H]21,-12.4%,
CCCCCn1c(SCCC(C)C)nc2c1c(=O)[nH]c(=O)n2C,-18.6%,
COc1cccc(OC)c1C(=O)Nc1c(C(=O)N2CCN(c3ccccn3)CC2)oc2ccccc12,100%,
Cc1ccccc1-c1nc(CS(=O)(=O)CC(=O)N2CCc3ccccc3C2)c(C)o1,,11.2 µM (active)
CC(C)c1ccc(Nc2nnc(SCC(=O)c3nnc(-c4ccccc4)o3)s2)cc1,,25.1 µM (active)
Cc1cccc(C(=O)OCC(=O)Nc2sc3c(c2C#N)CCC3)c1,-5.45%,
CCN=C1SC(CC(=O)Nc2ccc(C)cc2)C(=O)N1CC (stereo unspecified),2.59%,
C/C(CC(C)C)=N\Oc1nc(C)cc(C)n1,2.75%,
O=C(COC(=O)c1cc(=O)[nH]c2ccccc12)NCc1cccc(Cl)c1,-23.1%,
O=C(Cn1nc(Cc2cccnc2)c2ccccc2c1=O)NCC1COc2ccccc2O1 (stereo unspecified),9.49%,
CCCC(CNC(=O)COC(=O)C1=NNC(=O)CC1)c1ccc(Cl)cc1Cl (stereo unspecified),71.9%,
CC1(C)C2CC=C(/C=N/NC(=O)c3ccc(Cl)cc3)C1C2 (stereo unspecified),,11.2 µM (active)
Cc1cc2ccccn2c1C(C[N+](=O)[O-])c1c(F)cccc1Cl (stereo unspecified),-29.1%,
O=S(=O)(Nc1ncccn1)c1ccc(NS(=O)(=O)c2cccc(Cl)c2Cl)cc1,-27.4%,
COC(=O)C(C)NC(=O)COc1ccc2ccccc2c1 (stereo unspecified),-18.4%,
Cc1ccc(N2C(=O)C(CC(=O)Nc3cccc(F)c3)N(CCc3ccncc3)C2=O)cc1 (stereo unspecified),52.9%,
CC(C)Cn1c(CN(Cc2ccccc2)Cc2ccccc2)nc2c1c(=O)n(C)c(=O)n2C,,3.55 µM (active)
C[C@H](NC(=O)c1ccccc1)C(=O)OCC(=O)c1c[nH]c2ccccc12,-13.4%,
COc1ccc(CC2c3cc(OC)c(OC)cc3CC[N+]2(C)CCC(=O)OCCCCCOC(=O)CC[N+]2(C)CCc3cc(OC)c(OC)cc3C2Cc2ccc(OC)c(OC)c2)cc1OC (stereo unspecified),145%,

SMILES,"activity change, negative = inhibition",Potency
Cc1ccc(C(C[N+](=O)[O-])c2c(C)cc3ccccn23)cc1 (stereo unspecified),,22.4 µM (active)
COc1cccc(CNC(=O)C2CCN(S(=O)(=O)c3cccc4cccnc34)CC2)c1,-3.22%,
O=C(CSc1nnc2scc(-c3ccc(F)cc3)n12)NCc1ccco1,-21.6%,
COc1cc2c(-c3ccc4c(c3)OCO4)c(-c3ccsc3)oc(=O)c2cc1OC,-30.6%,
Cc1oc2nc(SCC(=O)Nc3ccc(S(N)(=O)=O)cc3)nc(NC(=O)c3ccccc3)c2c1C,-28.2%,
C=CCN(CC=C)S(=O)(=O)c1ccc(C(=O)Nc2nc3c(s2)CCc2ccccc2-3)cc1,,8.91 µM (active)
Cc1c(Cl)cnc(NC(=O)COC(=O)c2ccc(S(=O)(=O)NCc3ccco3)cc2)c1Cl,-40.8%,
O=C(CNC1CCCCC1)NCC1(c2ccccc2)CCCC1,-22.1%,
CN1C(=O)C(CC(N)=O)N(NC(=O)c2ccc(Cl)cc2)C1=S (stereo unspecified),-8.33%,
Cn1nnnc1SCC(=O)Nc1cccc(S(=O)(=O)N2CCCCC2)c1,-28.9%,
Cc1ncn2cc(-c3ccc(Cl)cc3Cl)[nH]c(=O)c12,-27.9%,
COc1ccc(NC(=O)C(=O)NCC(c2ccco2)N2CCc3ccccc3C2)cc1 (stereo unspecified),,28.2 µM (active)
CCN(CC(=O)Nc1ccc(Cl)c(S(=O)(=O)N(C)C)c1)Cc1nc2ccccc2c(=O)[nH]1,-6.1%,
Cc1ccc(NC(=O)CC2C(=O)N(Cc3ccccc3)C(=S)N2NC(=O)c2cccc(F)c2)c(C)c1 (stereo unspecified),,31.6 µM (active)
CCOc1ccc2[nH]c(C(=O)N/N=C/c3cccc(OC)c3OC)cc2c1,-27.1%,
Cc1ccccc1C(=O)OC1OC(=O)C(Cl)=C1Nc1ccccc1 (stereo unspecified),,6.31 µM (active)
CC(=O)Nc1ccc(S(=O)(=O)Nc2ccc(-c3ccc4nnc(C)n4n3)cc2)cc1,17.8%,
O=C(CN(c1cccc(Cl)c1)S(=O)(=O)c1ccccc1)NN=C1CCCC1,-55.4%,
Cc1cccc(C)c1NC(=O)CS(=O)CC(=O)N1CCN(c2ccccc2)CC1 (stereo unspecified),8.61%,
O=C(O)c1ccc(/C=C2\SC(=S)N(NC(=O)c3ccc(Br)cc3)C2=O)cc1,-30.6%,
CC(=O)Nc1ccc(NC(=O)CSc2nnc(COc3ccccc3C)n2CC2CCCO2)cc1 (stereo unspecified),12.5%,
N#CCC(=O)N/N=C/c1cn(Cc2ccc3ccccc3c2)c2ccccc12,-51.5%,
Cc1cccc(C(C)C)c1NC(=O)COC(=O)C1CC(=O)N(Cc2ccccc2)C1 (stereo unspecified),32.1%,
C=CS(=O)c1sc(Cl)c(N2CCOCC2)c1[N+](=O)[O-] (stereo unspecified),-20.3%,

SMILES,"activity change, negative = inhibition",Potency
O=C(NC1CCCCC1)c1cc(C2CC2)on1,-16.9%,
Clc1ccccc1-c1cc(COc2ccc3ccccc3c2)no1,-19.5%,
O=C1C(Cl)=C(N2CCOCC2)C(=O)N1c1ccccc1,-18.7%,
O=C(O)C1CCCN(S(=O)(=O)c2cccc3cccnc23)C1 (stereo unspecified),-14.6%,
CCOC(=O)c1c(CNCc2ccccc2F)c2sc(C)cc2n1C,-10.1%,
COc1cccc2c1OCC1COc3c(c(=O)n(C)c(=O)n3C)C21 (stereo unspecified),-17.4%,
C=CCNCCCCOc1ccccc1,0.575%,
COCCn1c(CN2CCC(Cc3ccccc3)CC2)nc2c1c(=O)n(C)c(=O)n2C,0.0682%,
CC(C)(C)OC(=O)C1=C(CO)CS[C@@H]2[C@H](NC(=O)Cc3ccccc3)C(=O)N12,-11.7%,
Cc1ccc(CCC(=O)Nc2ncc(Cc3cc(Cl)ccc3Cl)s2)o1,,20 µM (active)
CC(C)(C)NC(=O)NC(=O)COC(=O)Cc1c(F)cccc1Cl,-18%,
C=C(C)Cn1c(N2CCN(CC)CC2)nc2c1c(=O)[nH]c(=O)n2C,-4.72%,
Cc1ccc(N(CC(=O)Nc2cc(C)cc(C)c2)S(=O)(=O)c2cccc3nonc23)cc1,,15.8 µM (active)
CC(=O)Nc1ccc(S(=O)(=O)Nc2nc(-c3ccc(C(C)(C)C)cc3)cs2)cc1,,35.5 µM (active)
C=CC1=C(C(=O)O)N2C(=O)[C@@H](NC(=O)/C(=N\OCC(=O)O)c3csc(N)n3)[C@H]2SC1,,2 µM (active)
CCSc1nc2sc3c(c2c(=O)[nH]1)CC(C)(C)OC3,-19.1%,
CC(NC(=O)COC(=O)c1cc(=O)[nH]c2ccccc12)c1ccccc1 (stereo unspecified),-10.1%,
CC(C)CCn1c(CN(C)Cc2ccccc2)nc2c1c(=O)n(C)c(=O)n2C,87%,
CC(OC(=O)CCCOc1ccccc1)C(=O)Nc1ccc(Cl)cn1 (stereo unspecified),-29.5%,
CC(=O)Nc1ccc(C(=O)OCC(=O)Nc2ccc([N+](=O)[O-])cc2C(F)(F)F)cc1,-22.3%,
CC1CCN(C(=O)/C(=C\c2ccccc2F)NC(=O)c2ccccc2)CC1,9.38%,
N#C/C(=C(/O)COC(=O)COc1ccc(Cl)cc1)c1nc2ccccc2[nH]1,,11.2 µM (active)
O=C(CN1C(=O)NC2(CCCCC2)C1=O)NCCC1=CCCCC1,-12.1%,
Cc1[nH]c2ccccc2c1CCN(Cc1cccs1)C(=S)NC(C)(C)C,-0.689%,

SMILES,"activity change, negative = inhibition",Potency
CC1CN(c2nc(-c3ccccc3)nnc2-c2ccccc2)CC(C)O1 (stereo unspecified),23.1%,
CCOC(=O)c1sc(NC(=O)CSc2nc(O)c(Cc3ccccc3)c(=O)[nH]2)nc1C,,15.8 µM (active)
Cn1c(=O)n(C)c2cc(NS(=O)(=O)c3ccc(F)cc3)ccc21,-28.5% [at 2.29 µM],
CC(C)N(C(=O)CSc1nnc(NC2CC2)s1)c1ccccc1,-17.1%,
CN(C)/N=C/c1cc(Cl)cc([N+](=O)[O-])c1O,-14.3%,
Cc1ccc2c(c1)c1ncnc(N3CCc4ccccc4C3)c1n2C,1.78%,
O=C(COC(=O)/C=C/c1cccs1)NC1CCCCC1,-10.1%,
COC(=O)C1=C(Nc2ccc(C)cc2)C=C(C)C(C(=O)OC)C1c1ccc(F)cc1 (stereo unspecified),-25.5%,
O=C(N[C@@H](Cc1ccccc1)C(=O)OCc1ccccc1)c1nc[nH]c1C(=O)N[C@@H](Cc1ccccc1)C(=O)OCc1ccccc1,-12.3%,
COCCCNC(=S)N1CCN(c2nc(-c3cccc(OC)c3)cs2)CC1,136%,
CCO/C=C1\C(=O)N(c2ccc(OCC)cc2)C(=O)c2ccccc21,-26.1%,
CC(C)CN(C(=O)COC(=O)c1ccc(Cl)c(N)c1)c1c(N)n(Cc2ccccc2)c(=O)[nH]c1=O,,28.2 µM (active)
O=C(CSC(=S)N1CCOCC1)c1cc(Br)cc(Br)c1O,,20 µM (active)
O=C(CSc1nnc(-c2c[nH]c3ccccc23)n1-c1ccc(F)cc1)NCc1ccco1,-43%,
CC(=O)N1CCN(S(=O)(=O)c2c(F)cc(F)c(Cl)c2F)CC1,-2.46%,
N#Cc1c(NC(=O)CCCl)sc2c1CCCCC2,-10.9%,
Cc1ccc(NC(=O)CCNC(=O)c2ccc([N+](=O)[O-])cc2)cc1S(=O)(=O)N1CCOCC1,-16.7%,
Cc1ccccc1SCC(=O)OCC(=O)N1CC(=O)Nc2ccccc21,-16.8%,
O=S(=O)(NCc1ccco1)c1cnc(Cl)c(Cl)c1,-20.1%,
O=C(COC(=O)c1cc(=O)[nH]c2ccccc12)Nc1nc(-c2cccc(Br)c2)cs1,,14.1 µM (active)
Cc1ccc(NC2=C(Cl)C(=O)OC2OC(=O)c2ccccc2C)cc1 (stereo unspecified),,3.98 µM (active)
COc1ccccc1CCNC(=O)C(=O)NCCC1CCCCN1S(=O)(=O)c1cccs1 (stereo unspecified),-16.3%,
CCN1CCN(Cc2nc3c(c(=O)n(C)c(=O)n3C)n2CC(=O)c2ccccc2)CC1,,1.58 µM (active)
O=S(=O)(c1ccc(Cl)s1)N1CCC2(CC1)OCCO2,2.59%,
